Assay results: PubChem BioAssay (Tox21)
Where “and” joins values, the source holds several entries; their conditions need not be identical. Equal values may be shown once. Records with an inconclusive call do not appear. Calls of active or inactive are those of the source. Unless noted, the call rests on the fitted dose curve; in most records, active means well fitted curve in the direction sought with a large enough effect in the repeat runs; inconclusive means weak or mixed curves; inactive means no such curve, though single readings can be large; an effect the other way counts as inactive or inconclusive.

Tests used:
[1] = target: Thyrotropin receptor (Homo sapiens) (UniProt P16473); assay: qHTS assay to identify small molecule agonists of the thyroid stimulating hormone receptor (TSHR) signaling pathway (AID 1224843; calls by dose curve; further: nearly all actives have a fitted effect of over 45% in size)
Method in brief: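 Cell line HEK293 with TSHR; density 800/well. Exposure 30 min RT. Readout HTRF cAMP (cAMP-d2/anti-cAMP-cryptate), 1 h RT before reading.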

[2] = qHTS assay to identify small molecule agonists of the hypoxia (HIF-1) signaling pathway - cell viability counter screen (AID 1224844; calls by dose curve; further: nearly all actives have a fitted effect of over 50% in size)
Method in brief: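 Tox21 10K compounds were added to HRE-bla ME-180 cells (0.5% dialyzed FBS) and incubated 17 hrs at 37C; ATP-based CellTiter-Glo luminescence then reported cell viability in the same wells.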

[3] = qHTS assay to identify small molecule agonists of H2AX (AID 1224845; active means well fitted activation curve with a large enough effect in the signal ratio in the repeat runs, not every such curve was filed as active; the % refers to the signal ratio)
Method in brief: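 Wild-type CHO-K1 cells plated overnight, then exposed 3 hr at 37C to compounds at 15 concentrations (0.76% DMSO). Lysed, then HTRF anti-pH2AX(S139)-cryptate/anti-H2AX-d2 detection after 24 hr at room temperature; emissions 665 and 620 nm.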

[4] = qHTS assay to identify small molecule agonists of the hypoxia (HIF-1) signaling pathway (AID 1224846; active means well fitted activation curve with a large enough effect in the signal ratio in the repeat runs, not every such curve was filed as active; the % refers to the signal ratio)
Method in brief: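 Steps: seed ME-180 HRE-bla cells (2,000/well, 0.5% dialyzed FBS); incubate 5 hrs at 37C; pin-transfer compounds or DMSO; incubate 17 hrs; add LiveBLAzer B/G substrate CCF4-AM; measure reporter activation by FRET.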

[5] = qHTS assay to identify small molecule agonists of H2AX - cell viability counter screen (AID 1224847; calls by dose curve; further: top concentration of the series differs between compounds; nearly all actives have a fitted effect of over 30% in size)
Method in brief: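 Compounds tested at 15 concentrations were incubated 3 hr at 37C with wild-type CHO-K1 cells; cellular ATP-based luminescence (CellTiter-Glo) indicated viability.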

[6] = qHTS RealTime-Glo MT Cell Viability Assay in HepG2 cells - 24 hour (AID 1224867); further: nearly all actives have a fitted effect of over 50% in size
Method in brief: (§1)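 HepG2 cells (600/well) were dispensed with RealTime-Glo reagents, incubated 5 h at 37 °C, then treated with compounds in DMSO for up to 40 h. Nonlytic NanoLuc luminescence reflecting viable cells was read at each stated time point.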

[7] = qHTS RealTime-Glo MT Cell Viability Assay in HEK293 cells - 32 hour (AID 1224868); further: top concentration of the series differs between compounds; nearly all actives have a fitted effect of over 50% in size
Method in brief: (§2)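 HEK293 cells seeded with NanoLuc/prosubstrate reagent, rested 5 h at 37 C, then dosed and kept at 37 C up to 40 h. Nonlytic real-time luminescence from viable cells read at 0, 8, 16, 24, 32 and 40 h.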

[8] = A CellTox Green Cytotoxicity Assay to monitor cytotoxicity in HEK293 cells - 0 hour (AID 1224869); further: nearly all actives have a fitted effect of over 50% in size
Method in brief: (§3)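 Cytotoxicity was tracked continuously in HEK293 cells by a DNA-binding dye excluded from viable cells. Compounds were transferred in DMSO 5 h after seeding; fluorescence was recorded at intervals up to 40 h.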

[9] = A CellTox Green Cytotoxicity Assay to monitor cytotoxicity in HEK293 cells - 40 hour (AID 1224871); further: nearly all actives have a fitted effect of over 45% in size
Method in brief: as §3

[10] = qHTS RealTime-Glo MT Cell Viability Assay in HEK293 cells - 16 hour (AID 1224872)
Method in brief: as §2

[11] = qHTS RealTime-Glo MT Cell Viability Assay in HepG2 cells - 8 hour (AID 1224873); further: nearly all actives have a fitted effect of over 55% in size
Method in brief: (§4)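 HepG2 cells mixed with RealTime-Glo MT reagents (NanoLuc plus cell-permeant prosubstrate) were seeded at 600 cells/well, incubated 5 h at 37 C/5% CO2, then pinned with compounds in DMSO; nonlytic luminescence tracked viability during 40 h treatment.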

[12] = A CellTox Green Cytotoxicity Assay to monitor cytotoxicity in HEK293 cells - 24 hour (AID 1224875); further: nearly all actives have a fitted effect of over 45% in size
Method in brief: as §3

[13] = A CellTox Green Cytotoxicity Assay to monitor cytotoxicity in HepG2 cells - 16 hour (AID 1224876); further: nearly all actives have a fitted effect of over 45% in size
Method in brief: (§5)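 Real-time, homogeneous cytotoxicity readout: dead-cell DNA staining by CellTox Green in HepG2 monolayers, fluorescence measured at timed intervals up to 40 h of continuous compound exposure.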

[14] = A CellTox Green Cytotoxicity Assay to monitor cytotoxicity in HepG2 cells - 24 hour (AID 1224878); further: nearly all actives have a fitted effect of over 45% in size
Method in brief: as §5

[15] = A CellTox Green Cytotoxicity Assay to monitor cytotoxicity in HepG2 cells - 40 hour (AID 1224879); further: nearly all actives have a fitted effect of over 40% in size
Method in brief: as §5

[16] = qHTS assay to identify small molecule antagonists of the estrogen related receptor (ERR) signaling pathway from Tox21 library (AID 1224848); further: nearly all actives have a fitted effect of over 50% in size
Method in brief: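 Screening used an ERR reporter line supplied by NTP, exposed for 18 h at 37 C to library compounds delivered in DMSO. Signal was luciferase luminescence developed with ONE-Glo at room temperature for 30 min.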

[17] = qHTS assay to identify small molecule agonists of the estrogen related receptor (ERR) signaling pathway from Tox21 library (AID 1224849; calls by dose curve; further: nearly all actives have a fitted effect of over 15% in size); settings: ERR reporter cell line, ONE-Glo luciferase, 18 h; at 92.4 µM (top of the series)
Method in brief: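 Agonist signal is luciferase luminescence from an ERR reporter cell line treated 18 h at 37 C with DMSO-dissolved compounds, read 30 min after ONE-Glo addition at room temperature.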

[18] = qHTS RealTime-Glo MT Cell Viability Assay in HepG2 cells - 40 hour (AID 1224870); further: nearly all actives have a fitted effect of over 50% in size
Method in brief: as §4

[19] = qHTS RealTime-Glo MT Cell Viability Assay in HEK293 cells - 40 hour (AID 1224874); settings: RealTime-Glo luminescence; max response: hits give low values; further: nearly all actives have a fitted effect of over 50% in size
Method in brief: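 Nonlytic bioluminescent viability monitoring. HEK293 at 600 cells/well with reagent; 5 h settle; compound transfer by pintool; plates held at 37 C and read at set time points.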

[20] = qHTS RealTime-Glo MT Cell Viability Assay in HepG2 cells - 32 hour (AID 1224877); further: nearly all actives have a fitted effect of over 55% in size
Method in brief: as §1
On the % scale 0 is the no-effect control and ±100 the full control effect.

Thyrotropin receptor (Homo sapiens), sequence (P16473 whole entry, looked up): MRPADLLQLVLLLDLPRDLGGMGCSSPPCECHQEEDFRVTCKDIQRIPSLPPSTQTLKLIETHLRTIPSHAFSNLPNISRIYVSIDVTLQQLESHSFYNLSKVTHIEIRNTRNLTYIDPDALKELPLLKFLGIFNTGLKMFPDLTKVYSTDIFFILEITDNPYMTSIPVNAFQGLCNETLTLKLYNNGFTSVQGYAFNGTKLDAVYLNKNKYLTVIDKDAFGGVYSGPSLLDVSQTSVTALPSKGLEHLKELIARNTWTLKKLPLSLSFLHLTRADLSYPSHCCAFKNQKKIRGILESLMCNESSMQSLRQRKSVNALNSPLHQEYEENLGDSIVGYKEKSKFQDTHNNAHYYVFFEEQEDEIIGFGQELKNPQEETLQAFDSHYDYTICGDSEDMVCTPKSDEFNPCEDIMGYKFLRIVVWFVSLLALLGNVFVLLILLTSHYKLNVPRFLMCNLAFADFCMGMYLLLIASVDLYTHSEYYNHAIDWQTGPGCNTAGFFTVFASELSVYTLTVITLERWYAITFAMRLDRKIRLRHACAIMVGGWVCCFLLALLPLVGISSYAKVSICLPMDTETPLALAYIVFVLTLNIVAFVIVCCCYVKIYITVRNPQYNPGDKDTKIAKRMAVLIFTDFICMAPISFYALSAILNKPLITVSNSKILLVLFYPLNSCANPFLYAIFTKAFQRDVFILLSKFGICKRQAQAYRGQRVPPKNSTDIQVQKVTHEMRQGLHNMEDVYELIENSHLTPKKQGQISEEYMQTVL

Oc1c(Br)cc(Br)cc1Br
inactive: Potency [1] | Potency [2] | Potency [3] | outcome [4] | Potency [5] | outcome [6] | Potency [7] | Potency [8] | Potency [9] | outcome [10] | outcome [11] | Potency [12] | Potency [13] | Potency [14] | Potency [15]

COc1nc(NC(C)C)nc(NC(C)C)n1
inactive: Potency [1] | Potency [2] | outcome [4] | Potency [5] | Potency [16] | activity change, positive = activation [17] 1.12% and 6.24% | outcome [6] | Potency [7] | Potency [8] | outcome [18] | Potency [9] | outcome [10] | outcome [11] | max response [19] -0.66% and 0.377% | Potency [13] | Potency [14] | Potency [15]

C=CC#N
inactive: Potency [1] | Potency [2] | outcome [4] | Potency [5] | Potency [16] | activity change, positive = activation [17] 0.57% and 1.17% | outcome [6] | Potency [7] | Potency [8] | outcome [18] | Potency [9] | outcome [10] | outcome [11] | Potency [13] | outcome [20] | Potency [14] | Potency [15]

OCCCCO
inactive: Potency [1] | Potency [2] | outcome [4] | Potency [5] | Potency [16] | activity change, positive = activation [17] 2.81% and 0.133% | outcome [6] | Potency [7] | Potency [8] | Potency [9] | outcome [10] | outcome [11] | max response [19] 2.32% and 1.82% | Potency [12] | Potency [13] | outcome [20] | Potency [14] | Potency [15]

CC(C)CCCCCCOC(=O)c1ccccc1C(=O)OCCCCCCC(C)C
inactive: Potency [1] | Potency [2] | outcome [4] | Potency [5] | outcome [6] | Potency [7] | Potency [8] | Potency [9] | outcome [10] | outcome [11] | max response [19] 12.6% and 8.04% and 6.43% | Potency [13] | outcome [20] | Potency [14] | Potency [15]

Nc1ccc(N)cc1
inactive: Potency [1] | Potency [2] | outcome [4] | Potency [5] | outcome [6] | Potency [7] | Potency [8] | outcome [18] | Potency [9] | outcome [10] | outcome [11] | max response [19] 13.6% and -13% | Potency [12] | Potency [13] | outcome [20] | Potency [14] | Potency [15]

ClCCOCCCl
inactive: Potency [1] | Potency [2] | outcome [4] | Potency [5] | outcome [6] | Potency [7] | Potency [8] | outcome [18] | Potency [9] | outcome [10] | outcome [11] | Potency [12] | Potency [13] | Potency [14] | Potency [15]

CNC(=O)O/N=C/C(C)(C)SC
inactive: Potency [1] | Potency [3] | outcome [4] | Potency [5] | Potency [16] | activity change, positive = activation [17] 5.2% and 5.41% | outcome [6] | Potency [7] | Potency [8] | outcome [18] | Potency [9] | outcome [10] | outcome [11] | max response [19] 6.31% and 4.21% | Potency [12] | Potency [13] | Potency [14] | Potency [15]

CCOP(=S)(OCC)Oc1ccc([N+](=O)[O-])cc1
inactive: Potency [1] | Potency [2] | outcome [4] | Potency [5] | outcome [6] | Potency [7] | Potency [8] | outcome [18] | Potency [9] | outcome [10] | outcome [11] | Potency [12] | Potency [13] | outcome [20] | Potency [14] | Potency [15]

Cc1ccc(O)c(C)c1
inactive: Potency [1] | outcome [4] | Potency [5] | Potency [16] | activity change, positive = activation [17] -0.712% and 11.3% | outcome [6] | Potency [7] | Potency [8] | Potency [9] | outcome [10] | outcome [11] | Potency [13] | Potency [14] | Potency [15]

CC(=O)/C=C/c1ccccc1
inactive: Potency [1] | Potency [2] | outcome [4] | Potency [5] | outcome [6] | Potency [7] | Potency [8] | outcome [18] | Potency [9] | outcome [10] | outcome [11] | Potency [13] | outcome [20] | Potency [14] | Potency [15]

O=C/C=C/c1ccccc1
inactive: Potency [1] | Potency [3] | outcome [4] | Potency [5] | outcome [6] | Potency [7] | Potency [8] | outcome [18] | Potency [9] | outcome [10] | outcome [11] | max response [19] -0.971% and 11.8% and 2.22% | Potency [12] | Potency [13] | Potency [14] | Potency [15]

CSc1nnc(C(C)(C)C)c(=O)n1N
inactive: Potency [1] | Potency [3] | outcome [4] | Potency [5] | outcome [6] | Potency [7] | Potency [8] | outcome [18] | Potency [9] | outcome [10] | outcome [11] | max response [19] -23.1% and -14.9% | Potency [13] | Potency [14] | Potency [15]

CCNc1nc(Cl)nc(NC(C)C)n1
inactive: Potency [1] | Potency [2] | outcome [4] | Potency [5] | Potency [16] | activity change, positive = activation [17] -5.74% and -1.44% | outcome [6] | Potency [7] | Potency [8] | Potency [9] | outcome [10] | outcome [11] | max response [19] 2.47% and -5.57% | Potency [12] | Potency [13] | outcome [20] | Potency [14] | Potency [15]
